These results are taken from PubChem BioAssay (NCATS).

Assay [1] can be described thus: Quantitative High-Throughput drug screen in 47 multiple myeloma cell lines against the NCATS MIPE library collection: MM1R_ATCC cell viability assay (AID 1918981). Note: nearly all actives have a fitted effect of over 35% in size. The essentials:
(§1)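 500 cells/well per myeloma line exposed to pinned MIPE 4.0 compounds for 48 h at 37 °C, 5% CO2. Viability read as ATP by CellTiter-Glo luminescence, normalised to DMSO-only (100%) and media-only (0%) wells.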

A short description of assay [2]: Quantitative High-Throughput drug screen in 47 multiple myeloma cell lines against the NCATS MIPE library collection: LP1_DSMZ cell viability assay (AID 1918982). Note: nearly all actives have a fitted effect of over 35% in size. In short, it runs like this: as §1
The nature of assay [3]: Quantitative High-Throughput drug screen in 47 multiple myeloma cell lines against the NCATS MIPE library collection: KMS28PE_JCRB cell viability assay (AID 1918983). Note: nearly all actives have a fitted effect of over 35% in size. In short, it runs like this: as §1
Assay [4] in a line: Quantitative High-Throughput drug screen in 47 multiple myeloma cell lines against the NCATS MIPE library collection: L363_DSMZ cell viability assay (AID 1918984). Note: nearly all actives have a fitted effect of over 40% in size. The essentials: as §1
Assay [5] can be described thus: Quantitative High-Throughput drug screen in 47 multiple myeloma cell lines against the NCATS MIPE library collection: KMS34_JCRB cell viability assay (AID 1918985). Note: nearly all actives have a fitted effect of over 40% in size. The essentials: as §1
The nature of assay [6]: Quantitative High-Throughput drug screen in 47 multiple myeloma cell lines against the NCATS MIPE library collection: OCIMY7_PLB cell viability assay (AID 1918987). Note: nearly all actives have a fitted effect of over 65% in size. Conditions: OCI-MY7 myeloma viability, CellTiter-Glo ATP, 48 h; viability (% of DMSO): at 45.8 µM (top of the series). In short, it runs like this:
as §1

Assay [7] in a line: Quantitative High-Throughput drug screen in 47 multiple myeloma cell lines against the NCATS MIPE library collection: OCIMY5_PLB cell viability assay (AID 1918988). Note: nearly all actives have a fitted effect of over 65% in size. The essentials:
as §1

The nature of assay [8]: Quantitative High-Throughput drug screen in 47 multiple myeloma cell lines against the NCATS MIPE library collection: OPM1_PLB cell viability assay (AID 1918989). Note: nearly all actives have a fitted effect of over 40% in size. In short, it runs like this: as §1
The nature of assay [9]: Quantitative High-Throughput drug screen in 47 multiple myeloma cell lines against the NCATS MIPE library collection: MM1S_ATCC cell viability assay (AID 1918980). Note: nearly all actives have a fitted effect of over 45% in size. The essentials:
as §1

Molecules are shown by their SMILES. Records with an inconclusive call do not appear. Activity calls are given as the source filed them. Calls come from the whole dose curve; as a rule, active = well fitted cell-killing curve with a large enough effect; inconclusive = small, poorly fitted or top-dose-only effect, or effect the other way; inactive = no such curve, though single readings can be large or run the other way.
Potency is the fitted concentration of half-maximal effect.

For the compound `CCCCCNC(=O)N1CCC(CN(Cc2ccc(Cl)cc2)Cc2ccc([N+](=O)[O-])s2)C1` (configuration not stated), the Potency in assay [1] is 14.8 µM (active); in [2], 29.6 µM (active); in assay [3] it was 20.9 µM (active); in assay [4] it was 20.9 µM (active); in assay [5] it was 26.4 µM (active); in assay [6], 16.6 µM (active). Besides, the Potency in assay [7] is 23.5 µM (active).
With `COC(=O)C1=CO[C@@H](O)[C@@H]2C(CO)=CC[C@@H]12`, the Potency in assay [1] is 18.7 µM (active).
As to `CC=C(C)C(=O)O[C@H]1C(C)=C[C@]23C(=O)[C@@H](C=C(CO)[C@@H](O)[C@]12O)[C@H]1[C@@H](C[C@H]3C)C1(C)C`, the Potency was 18.7 µM (active) in assay [1]; 0.0372 µM (active) in assay [3]; 4.69 µM (active) in assay [4]; 20.9 µM (active) in assay [5]; 14.8 µM (active) in assay [6]; 4.18 µM (active) in assay [8].
Regarding `Cc1c(NC(=O)c2ccc(C(C)(C)C)cc2)cccc1-c1cn(C)c(=O)c(Nc2ccc(C(=O)N3CCOCC3)cc2)n1`, the Potency in [9] was 20.9 µM (active); in [1], 20.9 µM (active); in [3], 23.5 µM (active); in assay [6], 8.33 µM (active); in assay [7], 16.6 µM (active); in assay [8] it was 18.7 µM (active).
As to `CCNc1cc(NC2CCC(O)CC2)nc(Nc2ccc3c(ccn3Cc3ccccc3)c2)n1` (configuration not stated), the Potency in [2] was 20.9 µM (active); in assay [3], 23.5 µM (active); in assay [6], 16.6 µM (active); in assay [8] it was 29.6 µM (active).
In the case of `COCCOc1nc(-c2ccc(Cl)c(Cl)c2)n(-c2ccc(NC(=O)CCl)cc2)n1`, the Potency is 14.8 µM (active) in assay [1]; 8.33 µM (active) in assay [4]; 18.7 µM (active) in assay [5]; 16.6 µM (active) in assay [6]; 20.9 µM (active) in assay [7]; 20.9 µM (active) in assay [8].
Consider `O=c1c(-c2ccc(O)cc2)coc2cc(O)ccc12`, for which the Potency entry in assay [2], in assay [5], in assay [6] and in [8] was “inactive” throughout.
Turning to `CN1[C@@H]2CCC[C@@H]1CC(NC(=O)c1nn(C)c3ccccc13)C2` (some centres not stated), the Potency entry in assay [1], in assay [3], in assay [4], in [5] and in assay [8] was “inactive” throughout.
As for `CN(C[C@@H]1COCCO1)S(=O)(=O)Nc1ccc2ccc3ncc(-c4cnn(C)c4)cc3c(=O)c2c1`, the Potency was 18.7 µM (active) in [1], 0.469 µM (active) in [6], 3.72 µM (active) in assay [7] and 2.35 µM (active) in [8].
For the compound `CO[C@H]1C[C@@H]2CC[C@@H](C)[C@@](O)(O2)C(=O)C(=O)N2CCCC[C@@H]2C(=O)O[C@H]([C@H](C)C[C@@H]2CC[C@H](OCCO)[C@H](OC)C2)CC(=O)[C@H](C)C=C(C)[C@@H](O)[C@@H](OC)C(=O)[C@H](C)C[C@H](C)C=CC=CC=C1C`, the Potency entry in assay [2] is “inactive”. In addition, the Potency in [8] was 1.05 µM (active).
As to `Cc1ccc([C@@H]2O[C@H](CO)[C@@H](O)[C@H](O)[C@@H]2O)cc1Cc1ccc(-c2ccc(F)cc2)s1`, the Potency in assay [1] was 18.7 µM (active); in assay [5], 23.5 µM (active); in [8], 20.9 µM (active). In assay [3], the Potency entry is “inactive”.
For `Clc1ccc(CCC(Cn2ccnc2)Sc2c(Cl)cccc2Cl)cc1` (configuration not stated), the Potency in assay [6] is 13.2 µM (active).
`Nc1nc(F)nc2c1ncn2[C@@H]1O[C@H](COP(=O)(O)O)[C@@H](O)[C@H]1O`: the Potency in assay [1] and in assay [6] was 18.7 µM (active) in each case. The Potency entry in [8] is “inactive”.
Take `CC(=O)OC1C(C)OC(Oc2c(-c3ccc(O)cc3)oc3cc(O)cc(O)c3c2=O)C(O)C1OC(C)=O` (configuration not stated): the Potency entry in [2], in assay [3] and in assay [5] was “inactive” in each case. For the same compound, the Potency in [8] was 10.5 µM (active).
For `C=C1C(=O)OC(CCCCCCCC)C1C(=O)O` (configuration not stated), the Potency result in assay [2], in [3], in assay [4] and in assay [5] was “inactive” throughout. In addition, the Potency in assay [6] is 11.8 µM (active); in [8], 20.9 µM (active).
On to `COc1cccc(-c2cc(=O)c3ccccc3o2)c1N`, for which the Potency was 5.9 µM (active) in [1], 2.96 µM (active) in assay [6] and 16.6 µM (active) in [8].
Turning to `CCOC(CN1C(=O)[C@](CC(=O)Nc2ccc(C)cc2)(NC(=O)Nc2ccc(C)cc2)c2ccccc21)OCC`, in [2], the Potency entry was “inactive”.
With `CO[C@H]1C[C@@H]2CC[C@@H](C)[C@@](O)(O2)C(=O)C(=O)N2CCCC[C@@H]2C(=O)O[C@H]([C@@H](C)C[C@@H]2CC[C@H](O)[C@H](OC)C2)CC(=O)[C@H](C)C=C(C)[C@@H](O)[C@@H](OC)C(=O)[C@H](C)C[C@H](C)C=CC=CC=C1C`, the Potency result in [1], in assay [3] and in [4] was “inactive” in each case. Further, in [6], the Potency was 14.8 µM (active).
As to `O=c1cc(N2CCOCC2)oc2c(-c3cccc4c3sc3ccccc34)cccc12`, the Potency was 16.6 µM (active) in [1]; 14.8 µM (active) in assay [3]; 8.33 µM (active) in assay [4]; 1.18 µM (active) in [6]; 20.9 µM (active) in assay [7]; 4.18 µM (active) in [8].
As to `O=C(O)[C@H]1O[C@H](Oc2cc3oc(-c4ccccc4)cc(=O)c3c(O)c2O)[C@H](O)[C@@H](O)[C@H]1O`, the Potency in assay [1] was 23.5 µM (active); in assay [3], 16.6 µM (active); in assay [7], 23.5 µM (active); in assay [8], 18.7 µM (active). The Potency result in assay [4] is “inactive”.
With `CC(C)C[C@H](CC(=O)O)C(=O)N[C@@H](Cc1c[nH]c2ccccc12)C(=O)N[C@@H](C)c1ccccc1`, the Potency entry in assay [2], in [4], in assay [5] and in assay [8] was “inactive” throughout.
On to `O=c1cc(CN2CCOCC2)occ1OCCCCCSc1ccnc2cc(C(F)(F)F)ccc12`, for which the Potency in [3] is 2.64 µM (active); in [4], 16.6 µM (active); in assay [6], 11.8 µM (active); in assay [7], 16.6 µM (active).
For `OC[C@H]1O[C@@H](Oc2cc(O)cc(C=Cc3ccc(O)cc3)c2)[C@H](O)[C@@H](O)[C@H]1O`, the Potency result in [1], in assay [3] and in assay [5] was “inactive” throughout. Besides, the Potency in [7] was 9.35 µM (active).
As for `CC(C)OC(=O)CCCC=CC[C@@H]1[C@H](C=C[C@@H](O)COc2cccc(C(F)(F)F)c2)[C@H](O)C[C@@H]1O`, the Potency in assay [3] is 20.9 µM (active); in assay [5], 13.2 µM (active); in assay [6] it was 14.8 µM (active); in assay [7] it was 16.6 µM (active); in assay [8], 18.7 µM (active).
For `NC(=O)NN=Cc1ccc([N+](=O)[O-])o1`, the Potency entry in [3] and in assay [5] was “inactive” in each case. In addition, the Potency in [4] was 23.5 µM (active).
